The text below walks through data of PubChem BioAssay (NCI).

Test systems include RPMI-8226 leukemia; OVCAR-8 ovarian; OVCAR-5 ovarian; OVCAR-4 ovarian; SK-OV-3 ovarian; IGROV1 ovarian; OVCAR-3 ovarian; HS 578T breast; NCI/ADR-RES ovarian; T-47D breast; BT-549 breast; MDA-MB-435 melanoma; SW-620 colon; MCF7 breast; HCT-116 colon; HCC-2998 colon; KM12 colon.
What all share (assay): NCI-60 one-dose screen, 48 h (100 = growth as untreated, 0 = no growth, -100 = all killed)
Common to all, as to conditions: 10 µM unless noted

Compounds without any hit were thinned out: in the full panel of roughly 83,000, 20% have a hit.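 Values shown are percent growth following 48 h exposure of cells in 96-well plates to a single concentration of compound; below 10 was considered active.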 A number with no mark means an inactive call. Activity calls are given as the source filed them.

As for `COc1cc(C2CC(c3ccc(C)cc3)=NN2C(C)=O)ccc1Oc1ccnc2cc(Cl)ccc12` (stereo not drawn), the growth with RPMI-8226 leukemia was 83.8%; in the experiment on OVCAR-8 ovarian it was 63.1%; with OVCAR-5 ovarian, 92%; in the experiment on OVCAR-4 ovarian, -15.8% (active); in the experiment with SK-OV-3 ovarian, 13.5%; in the experiment on IGROV1 ovarian, 81.2%. In addition, the growth with OVCAR-3 ovarian was 29.1%; in the experiment with HS 578T breast, 7.55% (active); in the experiment with NCI/ADR-RES ovarian, 54.6%; in the experiment on T-47D breast, 62.2%; in the experiment with BT-549 breast it was 59.1%; in the experiment with MDA-MB-435 melanoma, 100%. Further, the growth with SW-620 colon is 66.3%; in the experiment on MCF7 breast it was 73.6%; in the experiment with HCT-116 colon it was 52.8%; in the experiment with HCC-2998 colon, 83.3%; in the experiment with KM12 colon it was 85.3%.
As for `S=c1[nH]nc2sc3ccccc3n12`, the growth with RPMI-8226 leukemia was 105%; with OVCAR-8 ovarian it was 107%; in the experiment on OVCAR-5 ovarian, 108%; in the experiment on OVCAR-4 ovarian it was 103%; with SK-OV-3 ovarian, 109%; with IGROV1 ovarian it was 96.9%. Besides, the growth in the experiment with OVCAR-3 ovarian is 119%; in the experiment on HS 578T breast, 114%; with NCI/ADR-RES ovarian, 112%; with T-47D breast, 101%; with BT-549 breast it was 116%; in the experiment with MDA-MB-435 melanoma, 118%. Moreover, the growth in the experiment on SW-620 colon is 105%; in the experiment on MCF7 breast, 98.4%; in the experiment on HCT-116 colon, 102%; in the experiment on HCC-2998 colon, 109%; in the experiment on KM12 colon it was 115%.
Turning to `COc1cc2c(c(OC)c1OC)-c1ccc(NN(C(=O)c3ccccc3)C(=O)c3ccccc3)c(=O)cc1[C@@H](NC(C)=O)CC2` (tested in a mixture with another compound), the growth was 66.6% in the experiment on RPMI-8226 leukemia; 47.1% in the experiment on OVCAR-8 ovarian; 68% in the experiment with OVCAR-5 ovarian; 63.4% in the experiment with OVCAR-4 ovarian; 20.8% in the experiment with SK-OV-3 ovarian; 12.3% in the experiment with IGROV1 ovarian. Moreover, the growth is 2.09% (active) with OVCAR-3 ovarian; -6.83% (active) in the experiment with HS 578T breast; 74% in the experiment on NCI/ADR-RES ovarian; 41.7% in the experiment with T-47D breast; 37.3% with BT-549 breast; -68.8% (active) in the experiment with MDA-MB-435 melanoma. Also, the growth in the experiment with SW-620 colon is 17.1%; in the experiment with MCF7 breast, 24%; with HCT-116 colon, 12.1%; with HCC-2998 colon, 6.05% (active); in the experiment on KM12 colon it was 9.8% (active).
Consider `Fc1ccc(-c2nnc(/C=C/c3cn(-c4ccccc4)nc3-c3ccccc3)o2)cc1`, for which the growth in the experiment on RPMI-8226 leukemia is 104%; in the experiment on OVCAR-8 ovarian, 98.2%; with OVCAR-5 ovarian, 82.2%; with OVCAR-4 ovarian it was 114%; with SK-OV-3 ovarian it was 85.5%; in the experiment with IGROV1 ovarian, 97.7%. The growth was 119% in the experiment on OVCAR-3 ovarian; 96.9% in the experiment on HS 578T breast; 88.2% in the experiment with NCI/ADR-RES ovarian; 72.6% with T-47D breast; 86.6% with BT-549 breast; 100% in the experiment on MDA-MB-435 melanoma. For the same compound, the growth in the experiment with SW-620 colon is 86.6%; in the experiment on MCF7 breast, 94%; in the experiment on HCT-116 colon it was 57%; with HCC-2998 colon it was 95%; with KM12 colon it was 102%.
For `Oc1ccccc1/C=N\Nc1ccccc1`, the growth is 43.7% with RPMI-8226 leukemia; 52% in the experiment with OVCAR-8 ovarian; 55.5% with OVCAR-5 ovarian; 84% in the experiment on OVCAR-4 ovarian; 108% in the experiment on SK-OV-3 ovarian; 57.3% with IGROV1 ovarian. Further, the growth in the experiment with OVCAR-3 ovarian is 79.1%; in the experiment with HS 578T breast, 80.8%; with NCI/ADR-RES ovarian, 44.1%; in the experiment on T-47D breast, 44.5%; in the experiment on BT-549 breast, 65.1%; in the experiment on MDA-MB-435 melanoma, 28.6%. In addition, the growth in the experiment on SW-620 colon is 34.5%; with MCF7 breast, 61.1%; with HCT-116 colon, 68.6%; with HCC-2998 colon, 79.6%; in the experiment on KM12 colon it was 19.8%.
Take `O=C(/C=C/c1ccc(O)c(O)c1)N1CCN(c2ccc(Cl)cc2)CC1`: the growth in the experiment on RPMI-8226 leukemia was 42%; in the experiment with OVCAR-8 ovarian it was 61.6%; with OVCAR-5 ovarian, 95.3%; in the experiment with OVCAR-4 ovarian, 51.4%; in the experiment with SK-OV-3 ovarian, 80.7%; in the experiment with IGROV1 ovarian, 14.9%. The growth in the experiment with OVCAR-3 ovarian is 60.3%; in the experiment on HS 578T breast, 80.2%; in the experiment with NCI/ADR-RES ovarian, 58.7%; in the experiment on T-47D breast it was 49.2%; with BT-549 breast, 56.9%; in the experiment with MDA-MB-435 melanoma it was 67.9%. For the same compound, the growth is 64% in the experiment on SW-620 colon; 74.9% in the experiment with MCF7 breast; 55.7% in the experiment on HCT-116 colon; 82.9% in the experiment with HCC-2998 colon; 73.5% in the experiment with KM12 colon.
Regarding `Cc1nc(N)[nH]c(=O)c1C`, the growth with RPMI-8226 leukemia was 83.7%; with OVCAR-8 ovarian, 105%; in the experiment on OVCAR-5 ovarian, 98.3%; with OVCAR-4 ovarian, 111%; with SK-OV-3 ovarian, 99.4%; in the experiment with IGROV1 ovarian, 9.58% (active). Also, the growth in the experiment with OVCAR-3 ovarian was 121%; in the experiment with HS 578T breast, 183%; with NCI/ADR-RES ovarian, 91%; in the experiment on T-47D breast, 83%; in the experiment with BT-549 breast, 45.1%; with MDA-MB-435 melanoma, 106%. For the same compound, the growth with SW-620 colon was 125%; in the experiment on MCF7 breast, 95%; in the experiment with HCT-116 colon it was 101%; with HCC-2998 colon it was 81.1%; in the experiment on KM12 colon it was 122%.
As for `O=C1NCN(CCO)CN1`, the growth in the experiment with RPMI-8226 leukemia is 85.6%; with OVCAR-8 ovarian, 99.9%; with OVCAR-5 ovarian, 101%; in the experiment with OVCAR-4 ovarian, 98.5%; in the experiment on SK-OV-3 ovarian, 95.4%; with IGROV1 ovarian it was 115%. For the same compound, the growth in the experiment with OVCAR-3 ovarian was 107%; in the experiment with HS 578T breast, 96.7%; in the experiment with NCI/ADR-RES ovarian it was 102%; in the experiment on T-47D breast, 89.9%; in the experiment with BT-549 breast, 75.9%; in the experiment with MDA-MB-435 melanoma it was 97.1%. Besides, the growth is 102% with SW-620 colon; 94.1% with MCF7 breast; 106% in the experiment on HCT-116 colon; 100% with HCC-2998 colon; 108% in the experiment on KM12 colon.
Regarding `ClC1C2CC(c3ccccc32)C1Cl` (stereo not drawn), the growth is 97.6% in the experiment on RPMI-8226 leukemia; 113% in the experiment with OVCAR-8 ovarian; 102% in the experiment with OVCAR-5 ovarian; 112% in the experiment on OVCAR-4 ovarian; 115% with SK-OV-3 ovarian; 118% in the experiment with IGROV1 ovarian. The growth in the experiment on OVCAR-3 ovarian was 113%; in the experiment with HS 578T breast it was 113%; in the experiment on NCI/ADR-RES ovarian, 106%; in the experiment with T-47D breast, 103%; in the experiment on BT-549 breast, 102%; in the experiment with MDA-MB-435 melanoma, 120%. The growth with SW-620 colon was 110%; in the experiment with MCF7 breast it was 103%; in the experiment on HCT-116 colon, 105%; in the experiment with HCC-2998 colon it was 110%; with KM12 colon, 116%.
